Compounds without any hit were thinned out: in the full panel of roughly 79,000, 15% have a hit. Rule as the data show it: active = growth inhibition above about 70%; inactive = the rest.
Experiments:
[1] = NCI Yeast Anticancer Drug Screen. Data for the rad50 strain (AID 155);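 also: 0% = growth of vehicle-only cultures of the same strain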; details: S. cerevisiae rad50 strain growth inhibition; at 50.0 µM; active compounds read high
How it was run: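 Readout: growth inhibition relative to vehicle-treated cultures. Compound exposure was carried out in a genetically defined yeast strain deficient in DNA damage repair.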

[2] = NCI Yeast Anticancer Drug Screen. Data for the mec2-1 strain (AID 157); details: S. cerevisiae mec2-1 strain, at 50.0 µM, active compounds read high
How it was run: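 Strain: mec2-1 (DNA repair/cell cycle alteration). Compound exposure, then growth measured; inhibition expressed relative to vehicle.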

[3] = NCI Yeast Anticancer Drug Screen. Data for the sgs1 mgt1 strain (AID 161);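 also: 0% = growth of cultures given vehicle only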; details: S. cerevisiae sgs1 mgt1 strain, at 50.0 µM, active compounds read high
How it was run: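 Read-out: growth inhibition vs vehicle controls. Cells: mutant yeast strain deficient in DNA damage repair.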

[4] = NCI Yeast Anticancer Drug Screen. Data for the cln2 rad14 strain (AID 165);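 also: 0% = growth equal to vehicle treated cultures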; details: S. cerevisiae cln2 rad14 strain, at 50.0 µM, active compounds read high
How it was run: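 Compounds are applied to the cln2 rad14 yeast strain, and growth is then compared with that of vehicle-treated cultures to give inhibition.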

[5] = NCI Yeast Anticancer Drug Screen. Data for the bub3 strain (AID 167); details: S. cerevisiae bub3 mutant strain, at 50.0 µM, active compounds read high
How it was run: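 Readout: yeast growth inhibition, expressed relative to vehicle-only wells. The test organism is a mutant strain from a panel with lesions in DNA repair or checkpoint genes.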

[6] = NCI Yeast Anticancer Drug Screen. Data for the mlh1 rad18 strain (AID 175); details: S. cerevisiae mlh1 rad18 strain growth inhibition; at 50.0 µM; active compounds read high
How it was run: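 Read-out is yeast growth inhibition, calculated against vehicle-only controls. The compound was applied to a strain engineered with DNA damage repair alterations.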

Measured: growth inhibition

CCC1CCCCCC1=O (centres undefined)
inactive: [1] -34% | [2] -27.2% | [3] -18.6% | [4] -25.4% | [5] -30.4% | [6] -21.3%

COc1ccc(C2c3cc4c(cc3OC(O)(CO)C2C(=O)O)OCO4)c(OC)c1OC (centres undefined) (tested in a mixture with another compound)
inactive: [1] 0.2% | [2] -4% | [3] 6% | [4] -15.5% | [5] -18.3% | [6] 9.65%

COc1cccc(NC(=S)/C(=C(/[O-])c2ccc([N+](=O)[O-])cc2)[n+]2cccc3ccccc32)c1
inactive: [1] 26.1% | [2] 19.2% | [3] 22.1% | [4] 33.2% | [5] 28.2% | [6] 10.5%

CC1=NN(C(=O)CC(=O)Nc2ccc(C(=O)O)cc2)C(=O)C1N=Nc1ccc(S(N)(=O)=O)cc1 (centres undefined)
inactive: [1] -4.7% | [2] -15.8% | [3] -1.5% | [4] -24.3% | [5] 0.55% | [6] -5.95%

CC(=O)NCCc1ccc(OCc2ccccc2)cc1
inactive: [1] -7.15% | [2] 2.25% | [3] 3.7% | [4] -51.5% | [5] -19.4% | [6] -1.45%

C/C(C(=O)O)=C1\N=C(N)NC1=O
inactive: [1] -3.25% | [2] -2.9% | [3] -5.5% | [4] -36.9% | [5] -17.9% | [6] -14.4%

C/C(CC(=O)Nc1ccc(Cc2ccc(Cl)cc2)cc1)=N/Nc1ccc([N+](=O)[O-])cc1[N+](=O)[O-]
inactive: [1] 28.1% | [2] -0.25% | [3] 31.4% | [4] -1.15% | [5] -8.55% | [6] 22.6%

CCOC(=O)c1nnc(C)[nH]c1=O
inactive: [1] 13.4% | [2] -5.5% | [3] -14.5% | [4] -43.9% | [5] -2.8% | [6] 15%

COc1cccc2c1C(=O)c1c(O)c3c(c(O)c1C2=O)C[C@@](O)(c1csc(-c2ccncc2)n1)C[C@@H]3OC1CC(N)C(O)C(C)O1 (some centres undefined)
inactive: [1] 22.8% | [2] 15.4% | [3] 17.2% | [4] 32.2% | [5] -2.25% | [6] 25.8%

CCCCCCCC(=O)Oc1c(Cl)c(Cl)c(C#N)c(Cl)c1C#N
inactive: [1] 20.9% | [2] -3.55% | [3] 11.5% | [4] 13.7% | [5] 5.8% | [6] 25.4%

CCOC(=O)C1C(C)C2(C#N)C(=N)OC1(C)C2(C#N)C#N (centres undefined)
inactive: [1] 21.5% | [2] 19.1% | [3] -6.6% | [4] 1.5% | [5] -22.4% | [6] -12.9%

CCOC(=O)N1CCN(c2ccc3ccc(N)nc3n2)CC1
inactive: [1] 22.1% | [2] -12.7% | [3] 28.8% | [4] -4.65% | [5] 18.9% | [6] 16.9%

CN1CCCC(CO)C1 (centres undefined)
inactive: [1] -10.8% | [2] -10.2% | [3] -7.65% | [4] 6.95% | [5] 7.75% | [6] -5.3%

CCOC(=O)CC1CC2c3cc(OC)c(OC)cc3CCN2CC1CC (centres undefined)
inactive: [1] 3.1% | [2] 12.8% | [3] -6.7% | [4] -5.25% | [5] 1.95% | [6] 13.8%

CCOC(=O)C1C(=O)CC1(C)C (centres undefined)
inactive: [1] 12.2% | [2] 6.9% | [3] 12.2% | [4] 36% | [5] 25.9% | [6] 21.8%

Brc1ccccc1C(Nc1nncs1)Nc1nncs1
inactive: [1] 6.6% | [2] -4.35% | [3] -10.7% | [4] -3.1% | [5] -0.25% | [6] 8.35%

O=C1C2C3C=CC(O3)C2C(=O)N1N=C1CCCCC1 (centres undefined)
inactive: [1] 10.4% | [2] 13.2% | [3] 14.2% | [4] 8.65% | [5] 12.6% | [6] 19.4%

CCOc1c(N=Nc2ccccc2C)c(C)nn1C(=S)SC
inactive: [1] -1.2% | [2] -2.2% | [3] -15.4% | [4] 23.8% | [5] -19.4% | [6] 15.7%

O=C(Cc1ccccc1)NNC(=O)Nc1ccccc1
inactive: [1] 4% | [2] -3.6% | [3] 9.4% | [4] -26.6% | [5] 2.5% | [6] 1.05%
